Cruzain inh noDet = blocks cruzain activity in detergent-free assay; P25779; purified cruzain, Z-FR-AMC fluorescence, no detergent; AID 1476; hit rate 2.3% among 200,000; Potency, µM, without a hit: max response, negative = inhibition, actives largely listed as inhibitors;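 note: plate controls were enzyme without inhibitor for no effect and buffer without enzyme for full effect; nearly all actives have a fitted effect of over 40% in size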
Target sequence (P25779 123-467 limits assumed): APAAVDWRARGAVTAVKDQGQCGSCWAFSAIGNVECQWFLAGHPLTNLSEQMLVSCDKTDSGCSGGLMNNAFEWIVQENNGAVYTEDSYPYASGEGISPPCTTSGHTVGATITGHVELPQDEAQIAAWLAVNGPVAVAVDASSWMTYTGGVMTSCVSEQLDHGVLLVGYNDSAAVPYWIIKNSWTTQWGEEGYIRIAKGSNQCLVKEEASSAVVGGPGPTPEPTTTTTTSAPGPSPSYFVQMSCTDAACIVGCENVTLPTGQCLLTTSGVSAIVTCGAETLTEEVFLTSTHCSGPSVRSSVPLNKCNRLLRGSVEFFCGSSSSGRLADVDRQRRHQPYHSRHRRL
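Detergent-free condition (0.00005% Triton X-100) in acetate buffer pH 5.5 with DTT. 1.5 nM enzyme and compound were pre-mixed 15 min, then 2 uM Z-FR-AMC substrate added; reaction progress from fluorescence change between first and third reads (60 s).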
Cruzain inh Det = cruzain (T. cruzi) inhibition with detergent; AID 1478; Potency, µM, for the others: max response, negative = inhibition, most hits filed as inhibitors; hit rate 0.43% among 200,000; purified cruzain, Z-FR-AMC fluorescence, 0.01% Triton;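 note: plate controls were neutral wells for no effect and buffer without enzyme for full effect; nearly all actives have a fitted effect of over 40% in size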
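15 min RT preincubation of 1.5 nM cruzain with compound, then 2 uM Z-FR-AMC added; kinetic AMC fluorescence, 60 s delta. Triton X-100 0.01%, pH 5.5.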
Numbers without * were called inactive; ? = inconclusive. An excerpt weighted towards active compounds, which were near 2.5% of everything screened. Calls come from the whole dose curve; as a rule, active = well fitted curve in the direction sought with a large enough effect; inconclusive = small, poorly fitted or top-dose-only effect, or another doubt; inactive = no such curve, though single readings can be large; an effect the other way counts as inactive or inconclusive. Potency is the fitted concentration of half-maximal effect.

SMILES	Cruzain inh noDet	Cruzain inh Det
CCc1nc2ccc(C(=O)NCc3ccc(SC)cc3)cc2nc1CC	-5%	-3%
CCNc1oc(-c2cccc3ccccc23)nc1C#N	11%	3%
COc1ccc(N2CCN(c3nc4ccc(C)cc4n4nnnc34)CC2)cc1	-9%	-1%
COc1ccc(-c2noc(-c3ccc(N4CCCC4)c([N+](=O)[O-])c3)n2)cc1	-7%	-11%
Cc1ccc(CN(C(=O)COc2ccc(C(C)C)cc2)C2CCS(=O)(=O)C2)o1 (stereo not drawn)	?	-7%
O[C@@H](c1cc(C(F)(F)F)nc2c(Cl)cc(Cl)cc12)C1CCCCN1 (stereo partly drawn)	-6%	-3%
COc1ccc(-c2noc(-c3cccnc3N3CCN(c4ccc(OC)cc4)CC3)n2)cc1	-1%	-4%
COc1ccc(OC)c(C2c3c(-c4ccc(Br)cc4)n[nH]c3C(=O)N2c2ccc(Cl)cc2)c1 (stereo not drawn)	16µM*	-2%
COc1ccccc1NC(=O)C(=O)NCC(c1ccc2c(c1)OCO2)N1CCN(C)CC1 (stereo not drawn)	-2%	0%
COc1ccc2oc(=O)c(C(=O)NCCc3c(C)[nH]c4ccc(F)cc34)cc2c1	-22%	-7%
COc1ccc(-c2cc(C(N)=O)nc(N3CCCCCC3)n2)cc1	32µM*	-4%
N#Cc1ccc(Oc2nc(C#N)cc(-c3ccccc3)n2)cc1	-23%	14µM*
Cc1ccc(-c2c(C(=O)N3CCN(c4cccc(C)c4C)CC3)oc(=O)c3ccccc23)cc1	?	-5%
C/C(=N\NC(=O)c1cccc(S(=O)(=O)Nc2ccccc2Cl)c1)c1ccc(-n2ccnc2)cc1	20µM*	-5%
CCOC(N)=O	8%	5%
COC(=O)Cn1c(=NC(=O)c2sc3ccccc3c2Cl)sc2cc(S(N)(=O)=O)ccc21	-18%	-5%
Cc1ccc(Cn2cc(S(=O)(=O)c3ccc(C(C)C)cc3)c(=O)c3cc4c(cc32)OCO4)cc1	32µM*	-6%
O=C(Cc1ccccc1)NCC(=O)OCC(=O)c1ccc([N+](=O)[O-])cc1	-18%	-14%
COC(=O)c1c(NC(=O)COC(=O)[C@@H](NS(=O)(=O)c2ccc(C)cc2)C(C)C)sc2c1CCC2	16µM*	-6%
O=[N+]([O-])c1cccc(Cl)c1Cl	6%	-4%
CCCCC[C@H](O)/C=C/C=C\C/C=C\CCCCC(=O)O	-1%	2%
CC(=O)c1c(C)oc2ccc(N(C(=O)Oc3ccccc3)S(=O)(=O)c3ccc(C(C)(C)C)cc3)cc12	-13%	6%
O=C(CNC(=O)c1ccccc1F)OCC(=O)N1CCCCC1	?	16µM*
Cc1ccc(C)c(C(=O)c2c(N)c(-c3nc(-c4ccc5c(c4)OCO5)cs3)c3ccccn23)c1	5µM*	-2%
COc1ccc2ccccc2c1C1CC(=O)N2CN(C3CCCCC3)CSC2=C1C#N (stereo not drawn)	?	-15%
SMILES	Cruzain inh noDet	Cruzain inh Det
Cc1cccc(OCc2nc(-c3ccc(-n4cccc4)cc3)no2)c1	20µM*	2%
COc1ccc(Nc2ccc3cc(S(=O)(=O)N4CCCC4)ccc3n2)cc1OC	-13%	-7%
CN(C)c1ccc(-c2nc3ccccn3c2Nc2ccc3c(c2)OCCO3)cc1	-10%	-5%
CCc1ccc2[nH]c(=O)c(CN(Cc3ccc(OC)cc3)Cc3nnnn3CCOC)cc2c1	?	-4%
CCOc1ccc(-n2c(=O)cc(N3CCN(c4ccccc4)CC3)[nH]c2=O)cc1	2µM*	2%
COc1ccccc1CNC(=O)c1c(O)c2cc(OC)c(OC)cc2[nH]c1=O	3.2µM*	-6%
CCCCCCC(=O)Nc1nc(C)c(-c2csc(Nc3ccccc3OC)n2)s1	10µM*	4%
Nc1c(-c2nc(-c3ccc(F)cc3)cs2)c2ccccn2c1C(=O)c1ccc2c(c1)OCO2	-29%	1%
COc1ccc(-c2cc(C(=O)Nc3cccc(C(C)=O)c3)no2)cc1	20µM*	0%
N#C/C(=C/c1ccc(Oc2ccc([N+](=O)[O-])cn2)cc1)C(=O)N1CCOCC1	?	-5%
O=C(CSc1nnc(-c2c[nH]c3ccccc23)o1)N1c2ccccc2CCc2ccccc21	?	1%
NC(=S)N/N=C/c1ccccc1	3%	-18%
CCn1c(=N)c(C(=O)NC)cc2c(=O)n3cccc(C)c3nc21	?	14µM*
Cc1ccc(Nc2nnc(-c3ccc(C)c(S(=O)(=O)N4CCOCC4)c3)c3ccccc23)c(C)c1	2%	1%
CC(C)c1ccc(NC(=O)CSC2=Nc3ccccc3C3=NC(CC(=O)NCc4ccco4)C(=O)N23)cc1 (stereo not drawn)	?	-5%
COc1ccc(-c2cn3c(n2)sc2cc(C(=O)Nc4cc(Cl)ccc4C)ccc23)cc1	3%	-7%
Cc1ccc(-n2nc3c(c2NC(=O)C(C)(C)C)CSC3)c(C)c1	6%	0%
CC1=CC(C)(C)n2c(O)c(C3=NC(=S)NC3=O)c3cc(OC(=O)c4cccc5ccccc45)cc1c32	3.2µM*	1%
COc1ccc(NC(=S)NC2CCCCCC2)c(OC)c1	14%	-2%
O=C(CSc1nnc(-c2ccco2)o1)c1ccc(F)c(F)c1	-3%	4%
O=C1N=C(N2CCN(c3cccc4ccccc34)CC2)S/C1=C/c1cccs1	20µM*	-10%
COc1ccc(Cl)cc1C(=O)Nc1nnc2n1CCS2	-1%	0%
O=C(CSc1nnc(-c2ccccc2)c(-c2ccccc2)n1)Nc1ncc(Cl)cc1Cl	32µM*	-11%
CCN(CC)C(=O)N1CCn2c(nc3ccccc32)C1	-1%	-1%
COc1cccc(CNC(=O)c2nn(-c3ccccc3Cl)nc2CO)c1	3%	-2%
SMILES	Cruzain inh noDet	Cruzain inh Det
O=C(NC(Cc1c[nH]c2ccccc12)C(=O)O)c1ccccc1 (stereo not drawn)	-8%	-3%
COc1ccc(-c2cc(=O)oc3cc(OCC(=O)c4cccc([N+](=O)[O-])c4)ccc23)cc1	25µM*	-8%
CN1CCN(C2=C(Cl)C(=O)N(c3ccc(Cl)c(Cl)c3)C2=O)CC1	2.5µM*	2.8µM*
O=C(O)c1ccccc1C(=O)N1CCN(c2cccc(Cl)c2)CC1	-20%	-4%
Oc1ccc(C=Nc2ccc3ncccc3c2)c(O)c1	16µM*	-9%
COc1ccc(-c2nc3ccc(NS(=O)(=O)c4ccc(Cl)cc4)cc3o2)cc1	-23%	-6%
COc1ccccc1NC(=O)c1ccc(CN(c2cc(Cl)ccc2C)S(=O)(=O)c2ccccc2)cc1	13µM*	0%
COS(C)(=O)=O	0%	4%
CCCSc1ncc(Cl)c(C(=O)Nc2nc3ccc(OCC)cc3s2)n1	-5%	-2%
COc1ccc(C(=O)Nc2cc(Cl)ccc2Cl)c(OC)n1	-17%	1%
O=c1c(/C=N/Nc2ccccc2)c(Sc2nnnn2-c2ccccc2)nc2ccccn12	16µM*	-6%
